Data published in PubChem BioAssay (EPA / NIEHS).
Results filed as inconclusive are left out. Activity calls are given as the source filed them. How the source made its calls, unless noted: active means hit-call score of the fitted dose curve at least 0.9, where 1 is the maximum; inactive means score below 0.9.

How the values were obtained:
[1] = TOX21_p53_BLA_p2_viability: Viability Assessment in the Tox21 HCT-116 p53 Agonism Beta-lactamase Assay, Phase 2 (AID 2283591; active means hit-call score of the fitted dose curve at least 0.9, where 1 is the maximum;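 further: compound exposure lasted 16 h at 37 °C; actives lower the ATP signal meaning cytotoxicity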)
Summary of the method: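 HCT116 p53-bla cells, 4000/well, dosed after 5 h plating (217-fold dilution of DMSO stocks) and incubated 16 h at 37C. Viability taken as cellular ATP by CellTiter-Glo luminescence after 30 min RT; signal loss marks cytotoxicity.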

[2] = target: Cellular tumor antigen p53 (Homo sapiens) (UniProt P04637); assay: TOX21_p53_BLA_p2_ratio: Tox21 HCT-116 p53 Agonism Beta-lactamase Assay, Ratio, Phase 2 (AID 2283592; active means hit-call score of the fitted dose curve at least 0.9, where 1 is the maximum)
Cellular tumor antigen p53 (Homo sapiens), sequence (P04637 whole entry, looked up): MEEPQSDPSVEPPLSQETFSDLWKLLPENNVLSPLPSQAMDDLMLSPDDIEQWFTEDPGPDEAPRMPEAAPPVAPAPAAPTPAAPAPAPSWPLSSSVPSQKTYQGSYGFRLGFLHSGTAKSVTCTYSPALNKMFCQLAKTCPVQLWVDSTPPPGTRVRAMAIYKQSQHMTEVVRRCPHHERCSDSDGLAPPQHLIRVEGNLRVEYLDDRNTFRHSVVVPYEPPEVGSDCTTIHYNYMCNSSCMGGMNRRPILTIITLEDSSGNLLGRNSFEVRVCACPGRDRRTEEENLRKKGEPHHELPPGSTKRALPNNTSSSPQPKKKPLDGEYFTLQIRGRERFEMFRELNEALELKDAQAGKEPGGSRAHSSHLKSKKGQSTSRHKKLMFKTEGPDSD
Summary of the method: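 DMSO-normalized, positive-direction endpoint derived from the 460 nm/530 nm FRET ratio in HCT116 p53 beta-lactamase reporter cells exposed 16 h at 37C and loaded with CCF4-AM for 2 h.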

[3] = TOX21_p53_BLA_p3_viability: Viability Assessment in the Tox21 HCT-116 p53 Agonism Beta-lactamase Assay, Phase 3 (AID 2283593; active means hit-call score of the fitted dose curve at least 0.9, where 1 is the maximum;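 further: cells exposed to compound for 16 h before reading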)
Summary of the method: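 HCT116 cells, 4000/well, dosed 5 h after plating by pin transfer (217-fold dilution from DMSO stock) and incubated 16 h at 37C, 5% CO2. Viability read as ATP luminescence with CellTiter-Glo after 30 min at room temperature.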

[4] = target: Cellular tumor antigen p53 (Homo sapiens) (UniProt P04637); assay: TOX21_p53_BLA_p3_ratio: Tox21 HCT-116 p53 Agonism Beta-lactamase Assay, Ratio, Phase 3 (AID 2283596; active means hit-call score of the fitted dose curve at least 0.9, where 1 is the maximum)
Summary of the method: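 Cells were seeded at 4000/well, rested 5 h at 37C, then dosed with DMSO compound solutions (217-fold dilution) for 16 h. CCF4-AM substrate was loaded for 2 h at room temperature, and the 460/530 nm emission ratio was fitted for gain of signal versus DMSO.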

[5] = TOX21_p53_BLA_p4_viability: Viability Assessment in the Tox21 HCT-116 p53 Agonism Beta-lactamase Assay, Phase 4 (AID 2283597; active means hit-call score of the fitted dose curve at least 0.9, where 1 is the maximum;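 further: hits lower the luminescence signal meaning cytotoxicity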)
Summary of the method: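 In this multiplexed secondary endpoint, HCT116 cells (4000 per well, compound at 5 h, 16 h treatment) received CellTiter-Glo after the beta-lactamase read. Luminescence after 30 min RT reflects ATP, and falling signal marks cytotoxicity.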

[6] = target: Cellular tumor antigen p53 (Homo sapiens) (UniProt P04637); assay: TOX21_p53_BLA_p4_ratio: Tox21 HCT-116 p53 Agonism Beta-lactamase Assay, Ratio, Phase 4 (AID 2283601; active means hit-call score of the fitted dose curve at least 0.9, where 1 is the maximum)
Summary of the method: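 HCT-116 p53 beta-lactamase reporter cells (4000/well) preincubated 5 h, then compound (217-fold dilution of DMSO stock) for 16 h at 37C. CCF4-AM substrate added 2 h at room temperature; 460/530 nm emission ratio fitted upward versus DMSO.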

[7] = CCTE_Shafer_MEA_dev_firing_rate_mean: CCTE's Neural Network Formation Assay for Mean Firing Rate, Shafer Lab (AID 2284031)
Summary of the method: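 Spike frequency (spikes/recording length, averaged over active electrodes) was recorded on days 5, 7, 9 and 12 and collapsed to AUC; rat cortical cultures received compound continuously over 12 days of network development.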

[8] = CCTE_Shafer_MEA_dev_active_electrodes_number: CCTE's Neural Network Formation Assay for Number of Active Electrodes, Shafer Lab (AID 2284040; active means hit-call score of the fitted dose curve at least 0.9, where 1 is the maximum)
Summary of the method: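 Counts electrodes per well firing at least 5 spikes/min, recorded on days 5, 7, 9 and 12 in rat cortical cultures dosed continuously from plating (treatment refreshed DIV 5, 9). Value is the area under the curve over recordings, fitted downward relative to DMSO.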

[9] = CCTE_Shafer_MEA_dev_burst_rate: CCTE's Neural Network Formation Assay for Burst Rate, Shafer Lab (AID 2284042)
Summary of the method: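 Developmental network assay measuring how 12-day exposure of rat cortical neuron cultures alters bursting on extracellular MEA recordings. Values are AUC of well-mean burst rate across four recording days, relative to DMSO vehicle.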

[10] = CCTE_Shafer_MEA_dev_bursting_electrodes_number: CCTE's Neural Network Formation Assay for Number of Bursting Electrodes, Shafer Lab (AID 2284043; active means hit-call score of the fitted dose curve at least 0.9, where 1 is the maximum)
Summary of the method: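 Rat cortical primary neurons, 48-well MEA, 16 electrodes/well; dosing DIV 0–12, re-dosed with full media change DIV 5, 9. Recordings DIV 5/7/9/12, AxIS adaptive spike detector; bursting electrode = ≥1 burst/2 min. AUC across days; loss of signal vs DMSO.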

[11] = CCTE_Shafer_MEA_dev_per_burst_interspike_interval: CCTE's Neural Network Formation Assay for Burst Interspike Interval, Shafer Lab (AID 2284044);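 further: mean spike spacing inside bursts as AUC over recordings on days 5 7 9 12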
Summary of the method: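 Spontaneous activity of maturing rat cortical networks is recorded on DIV 5, 7, 9 and 12 under chronic compound exposure beginning at plating. Endpoint: burst interspike interval well-mean, collapsed into trapezoidal AUC and fitted in the negative direction relative to DMSO.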

[12] = CCTE_Shafer_MEA_dev_burst_duration_mean: CCTE's Neural Network Formation Assay for Mean Burst Duration, Shafer Lab (AID 2284045)
Summary of the method: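 Rat cortical cultures, 1.5 x 10^5 cells/well with laminin drop; continuous dosing days 0–12, media plus treatment refreshed DIV 5, 9. AxIS adaptive spike detection; mean single-electrode burst duration, AUC over four recordings, negative direction vs DMSO.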

[13] = CCTE_Shafer_MEA_dev_inter_network_spike_interval_mean: CCTE's Neural Network Formation Assay for Mean Inter-network Spike Interval, Shafer Lab (AID 2284047)
Summary of the method: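 Compound was given at plating to primary rat cortical neurons and renewed with full medium changes on DIV 5 and 9. Extracellular activity was recorded on days 5, 7, 9, 12; AUC values were fitted for loss relative to DMSO control.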

[14] = CCTE_Shafer_MEA_dev_network_spike_number: CCTE's Neural Network Formation Assay for Number of Network Spikes, Shafer Lab (AID 2284048);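 further: synchronized bursts across electrodes counted on days 5 7 9 12 and integrated as AUC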
Summary of the method: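 Rat cortical primary cultures on 48-well MEA (16 electrodes/well); continuous exposure DIV 0–12, full medium and treatment exchange DIV 5, 9. Readout: network spike count, AxIS adaptive detection, recordings DIV 5/7/9/12 collapsed to AUC; loss-of-signal fit, DMSO baseline.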

[15] = CCTE_Shafer_MEA_dev_network_spike_peak: CCTE's Neural Network Formation Assay for Mean Number of Electrodes in Network Spike, Shafer Lab (AID 2284049)
Summary of the method: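 Network-spike peak electrode count from recordings on days 5, 7, 9 and 12 was combined as trapezoidal area under the curve. Rat cortical cultures were treated continuously from plating, with compound renewed at each feed (DIV 5, 9); fits versus DMSO.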

[16] = CCTE_Shafer_MEA_dev_spike_duration_mean: CCTE's Neural Network Formation Assay for Mean Spike Duration, Shafer Lab (AID 2284051);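 further: mean network spike duration pooled as area under curve over DIV 5 to 12 recordings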
Summary of the method: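 With DMSO as baseline, loss of mean network spike duration was scored from extracellular recordings of rat cortical neurons on MEA plates. Exposure spanned plating to DIV 12; the four recording days were collapsed into one AUC value.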

[17] = CCTE_Shafer_MEA_dev_network_spike_duration_std: CCTE's Neural Network Formation Assay for Standard Deviation of Network Spike Duration, Shafer Lab (AID 2284052);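 further: area under curve of spike duration SD across recording days 5 to 12; hits are decreases in network spike duration SD versus DMSO vehicle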
Summary of the method: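 Developing networks of rat cortical neurons were exposed over twelve days in vitro on 48-well MEA plates. Trapezoidal AUC of recordings (DIV 5–12) was analysed for signal loss relative to DMSO vehicle.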

[18] = CCTE_Shafer_MEA_dev_per_network_spike_spike_number_mean: CCTE's Neural Network Formation Assay for Mean Number of Spikes in a Network Spike, Shafer Lab (AID 2284053)
Summary of the method: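 First, rat cortical cells (1.5 x 10^5/well) were seeded onto MEA wells; second, dosing began at plating and was refreshed on DIV 5 and 9; finally, network-spike spike counts across DIV 5–12 were summarized as AUC.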

[19] = CCTE_Shafer_MEA_dev_per_network_spike_spike_percent: CCTE's Neural Network Formation Assay for Percent of Spikes in a Network Spike, Shafer Lab (AID 2284054)
Summary of the method: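 Read-out: percent of spikes falling in a 0.05 s window at network-spike peak, from spontaneous MEA recordings on days 5, 7, 9 and 12; trapezoidal AUC; loss of signal versus DMSO. Rat cortical cultures, compound present throughout.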

[20] = UKN5_HCS_SBAD2_cell_viability: Viability Assessment in the University of Konstanz (UKN) Leist Lab Neurite Outgrowth Assay in human iPSC-derived immature Dorsal Root Ganglia Neurons (UKN5) (AID 2284056)
Summary of the method: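 iPSC-derived immature peripheral neurons (SBAD2) seeded on Matrigel with CHIR99021, SU5402 and DAPT, dosed 1 h later for 24 h. Viability from Hoechst H-33342 and calcein-AM live staining, high-content imaging; bidirectional fit versus DMSO.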

[21] = CCTE_Shafer_MEA_dev_LDH: CCTE's Lactate Dehydrogenase Assay for Cytotoxicity in the Neural Network Formation Assay, Shafer Lab (AID 2284068; active means hit-call score of the fitted dose curve at least 0.9, where 1 is the maximum;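 further: exposure for twelve days from plating with re-dosing on DIV 5 and 9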)
Summary of the method: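 Developing rat cortical networks on MEA plates are exposed to compound for 12 days from plating. LDH activity is measured spectrophotometrically, with DMSO as baseline.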

[22] = UKN5_HCS_SBAD2_neurite_outgrowth: University of Konstanz (UKN) Leist Lab Neurite Outgrowth Assay in human iPSC-derived immature Dorsal Root Ganglia Neurons (UKN5) (AID 2284070); settings: actives raise or lower the signal
Summary of the method: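 Neurite area from calcein-AM high-content images after 24 h exposure (staining included), with H-33342 for viability, fitted both directions against DMSO. Cells: thawed immature SBAD2 peripheral neurons, 100.000 cells/cm2, with CHIR99021, SU5402, DAPT; dosing 1 h after seeding.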

[23] = CCTE_Shafer_MEA_dev_mutual_information_norm: CCTE's Neural Network Formation Assay for Mutual Information Normalization, Shafer Lab (AID 2284091)
Summary of the method: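 Neurons from rat cortex were seeded at 1.5 x 10^5 cells/well onto PEI-coated MEAs in a laminin drop, then exposed to compound from day 0 for twelve days. Network recordings on four days gave mutual information, summarised by AUC relative to DMSO.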

[24] = CCTE_Shafer_MEA_dev_correlation_coefficient_mean: CCTE's Neural Network Formation Assay for Mean Correlation Coefficient, Shafer Lab (AID 2284093)
Summary of the method: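 Extracellular firing from rat cortical networks on 48-well MEAs, DMSO-referenced, negative fitting direction. Compound present from plating to DIV12; mean pairwise correlation per well integrated over DIV5–12 recordings by trapezoidal AUC.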

[25] = UKN2_HCS_IMR90_neural_migration: University of Konstanz (UKN) Leist Lab Neural Crest Cell Migration Assay in human induced IMR90 Pluripotent Stem Cells (UKN2) (AID 2284204); settings: actives raise or lower the signal
Summary of the method: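 Stopper-exclusion migration (cMINC), human iPSC-derived neural crest cells; N2-S + EGF/FGF; compound added 24 h post-stopper removal, 24 h exposure. Readout: calcein-AM/Hoechst 30 min, HCS fluorescence imaging; bidirectional fitting, DMSO baseline.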

[26] = UKN4_HCS_LUHMES_neurite_outgrowth: University of Konstanz (UKN) Leist Lab Neurite Outgrowth Assay in human LUHMES cells (UKN4) (AID 2284206); settings: actives raise or lower the signal
Summary of the method: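 After 24 h compound treatment beginning shortly after replating of 2-day-differentiated LUHMES cells, calcein-AM and H-33342 live staining allowed high-content imaging of neurite area and viability. Fitted bidirectionally against DMSO.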

[27] = IUF_NPC1b_proliferation_BrdU_72hr: Leibniz Research Institute for Environmental Medicine (IUF) 72-hour Neural Progenitor Cell Bromodeoxyuridine (BrdU) Proliferation Assay (NPC1b) (AID 2284207)
Summary of the method: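 Luminescent BrdU ELISA measured DNA synthesis during the last 16 h of a 72 h exposure of primary human neural progenitor spheres grown with EGF and FGF. Signal was fitted relative to DMSO controls.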

Measured: outcome

CC(C)(C)NCC(O)c1cc(O)cc(O)c1 (configuration not stated)
inactive: all assays above
